C diff growth: C. difficile growth inhibitors, primary screen, HTS; Clostridium difficile clinical isolate growth, OD600, 24 h; active compounds read low; growth activity, negative = inhibition, % at 16 µg/mL (by protocol); 86,000 tested, 0.25% active; AID 1259249, 2017;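 active means mean growth activity at or below -80% and every replicate also at or below -80%; inconclusive means mean at or below -80% but some replicate above -80%; inactive means mean growth activity above -80%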
T cruzi growth-1: T. cruzi intracellular proliferation inhibitors, primary screen, cell-based, beta-gal Tulahuen parasites, NIH3T3 host, luminescence; T. cruzi beta-gal in NIH3T3, GalScreen luminescence, 90 h; inhibition, % at 8.34 µM; 77,000 tested, 5.9% active; AID 624255, 2012;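 active means mean inhibition above about 93%, with at least 55% of replicates each passing it, limit read from the data, passing the limit was not always enough; inconclusive means only one of those two conditions holds; inactive means neither condition holds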
Pf Dd2 inh: P. falciparum Dd2 growth inhibitors, primary screen, SYBR Green fluorescence, single dose replicates; 72 h; active compounds read low; activity change, % at 10 µM; 94,000 tested, 2.3% active; AID 1159554, 2015; in the data active means activity change below about -80%; inconclusive means no clear call, values can overlap the other calls
T cruzi growth-2: T. cruzi intracellular proliferation inhibitors, confirmation, cell-based, NIH3T3 host, beta-gal parasite, luminescence, cherry-pick; shares compounds with T cruzi growth-1; T. cruzi beta-gal in NIH3T3, GalScreen luminescence, 90 h; inhibition, % at 8.35 µM; 5,600 tested, 72% active;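 active means mean replicate inhibition above about 95% and at least 55% of replicates individually reaching it, limit read from the data; inconclusive means only one of the two criteria is met; inactive means neither criterion is met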
T cruzi growth-3: inhibitors of intracellular T. cruzi replication, confirmation, NIH3T3 host cells, beta-gal parasites, cherry-pick, set 2 | T. cruzi beta-gal in NIH3T3, GalScreen luminescence, 90 h | AID 651740, 2012 | shares compounds with T cruzi growth-1 | inhibition, % at 2.09 µM | 5,600 tested, 21% active;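 active means mean inhibition above about 95%, with at least 55% of replicates also reaching it, limit read from the data; inconclusive means meets just one of the two conditions; inactive means meets neither condition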
NIH3T3 tox: cytotoxicity in mouse NIH/3T3 fibroblasts, confirmation, cytotoxicity control for T. cruzi proliferation inhibitor project, cell-based, cherry-pick, single point; shares compounds with T cruzi growth-1; NIH/3T3 viability, CellTiter-Glo ATP luminescence, 90 h; cytotoxicity (signal decrease), % at 8.35 µM; 5,600 tested, 14% active;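 active means mean signal decrease across replicates above about 35% based on untreated-well scatter, with enough replicates individually passing, limit read from the data; inconclusive means no rule stated though some were filed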
NIH3T3 tox 2: NIH/3T3 fibroblast cytotoxicity, confirmation, cytotoxicity control, cell-based, cherry-pick, single point, set 2; 5,600 tested, 56% active; NIH/3T3 viability, CellTiter-Glo ATP luminescence, 90 h; inhibition, % at 24.9 µM; shares compounds with T cruzi growth-1;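 active means mean loss of cell viability signal at or above a set limit, and enough replicates individually reaching it; inconclusive means meets only the mean limit or only the replicate share; inactive means meets neither condition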
Numbers stand for hits; n = inactive; u = inconclusive; x = no result shown. Most compounds without a hit are left out; they make up all but 6.8% or so of the library.

SMILES	C diff growth	T cruzi growth-1	Pf Dd2 inh	T cruzi growth-2	T cruzi growth-3	NIH3T3 tox	NIH3T3 tox 2
Cc1noc(C)c1S(=O)(=O)Nc1ccc2c(c1)C(=O)N([C@@H](C)CO)C[C@@H](C)[C@@H](CN(C)Cc1ccc(C(F)(F)F)cc1)OCCCC[C@@H](C)O2	x	99	n	n	112	n	106
COc1ccc(S(=O)(=O)N2CC[C@@H]3[C@@H](CO)Nc4ccc(-c5ccccc5F)cc4[C@@H]32)cc1	n	n	n	x	x	x	x
Cc1ccc(S(=O)(=O)N(C)C[C@H]2OCCCC[C@H](C)Oc3ccc(NC(=O)Nc4ccc5c(c4)OCO5)cc3C(=O)N([C@H](C)CO)C[C@@H]2C)cc1	x	x	n	x	x	x	x
CCCN1C[C@H](C)[C@H](OC)CN(C)C(=O)c2cc(NC(=O)c3cnccn3)ccc2OC[C@H]1C	x	n	n	x	x	x	x
COCC#Cc1ccc2c(c1)O[C@@H](CN(C)Cc1ccccn1)[C@H](C)CN([C@H](C)CO)S2(=O)=O	n	n	n	x	x	x	x
C[C@@H]1CN([C@H](C)CO)C(=O)c2cc(NC(=O)NC3CCCCC3)ccc2O[C@@H](C)CCCCO[C@@H]1CN(C)Cc1ccc2c(c1)OCO2	n	n	x	x	x	x	x
C[C@@H]1CN([C@H](C)CO)S(=O)(=O)c2ccc(C#Cc3ccncc3)cc2O[C@@H]1CN(C)CC1CC1	n	n	n	x	x	x	x
COc1ccccc1-c1ccc2c(c1)[C@H]1[C@H](CCN1C(=O)C1CCOCC1)[C@@H](CO)N2	n	100	n	106	n	n	n
O=C(C[C@H]1CC[C@H]2[C@@H](COC[C@H](O)CN2S(=O)(=O)c2cccc(Cl)c2)O1)Nc1ccc(-c2ccccc2)cc1	n	n	n	x	x	x	x
Cc1ccc(S(=O)(=O)Nc2ccc3c(c2)C(=O)N([C@H](C)CO)C[C@H](C)[C@H](CN(C)S(=O)(=O)c2ccc(C)cc2)OCCCC[C@H](C)O3)cc1	x	u	n	105	107	n	n
O=C(c1ccc(F)cc1)N(CC1CCC1)C[C@@H]1N[C@H](CO)[C@@H]1c1ccccc1	n	n	n	x	x	x	x
CO[C@H]1CN(C)C(=O)c2cc(NC(=O)NC(C)C)ccc2OC[C@@H](C)N(C(=O)C2CCC2)C[C@@H]1C	x	n	n	x	x	x	x
N#C[C@H]1[C@@H](c2ccc(C3=CCCCC3)cc2)[C@H](CO)N1S(=O)(=O)c1ccccc1	n	97	n	97	n	41	100
COc1ccc(CN(C)C[C@H]2OCCCC[C@H](C)Oc3ccc(NC(=O)Nc4cccc5ccccc45)cc3C(=O)N([C@H](C)CO)C[C@H]2C)cc1	n	u	-89.9	98.2	106.2	n	55.4
CCc1csc(N2[C@H](CO)[C@H](c3ccc(-c4ccc(F)cc4)cc3)[C@@H]2C#N)n1	n	98	n	108	n	n	91
CO[C@H]1CN(C)C(=O)c2cc(NS(C)(=O)=O)ccc2OC[C@@H](C)N(C(=O)c2ccc3c(c2)OCO3)C[C@H]1C	x	x	n	x	x	x	x
CN1CCN(C(=O)C[C@H]2CC[C@@H]3[C@@H](COc4ccc(NC(=O)C5CCOCC5)cc4C(=O)N3C)O2)CC1	n	n	x	x	x	x	x
CNC[C@@H]1Oc2c(NC(=O)NC(C)C)cccc2C(=O)N([C@@H](C)CO)C[C@@H]1C	n	n	n	x	x	x	x
N#C[C@H]1[C@H](c2ccc(-c3cncnc3)cc2)[C@@H](CO)N1C(=O)C1CCC1	n	n	n	x	x	x	x
CC(C)NC(=O)N1C[C@H]2[C@@H](c3ccccc31)[C@H](CO)N2C(=O)Nc1ccc(F)cc1	n	n	n	x	x	x	x
COc1ccc2c3c([nH]c2c1)[C@H](CO)N(C(=O)Nc1ccc(F)cc1)CC31CCN(Cc2nccs2)CC1	x	x	n	x	x	x	x
C[C@H](CO)N1C[C@H](C)[C@H](CN(C)C(=O)c2cccc(F)c2)Oc2cc(-c3ccncc3)ccc2S1(=O)=O	n	109	n	n	n	n	n
C[C@@H]1CN([C@H](C)CO)C(=O)c2cccc(NC(=O)c3ccc(-c4nccs4)cc3)c2O[C@H]1CN(C)Cc1ccccc1	n	n	n	x	x	x	x
C[C@H]1CN([C@@H](C)CO)C(=O)Cc2cc(NC(=O)CCC(F)(F)F)ccc2O[C@@H]1CN(C)C	n	x	n	x	x	x	x
CN(C)CC#Cc1ccc([C@H]2[C@H](CO)N3CCCCN(C(=O)Nc4ccc(F)cc4)C[C@@H]23)cc1	n	n	n	x	x	x	x
SMILES	C diff growth	T cruzi growth-1	Pf Dd2 inh	T cruzi growth-2	T cruzi growth-3	NIH3T3 tox	NIH3T3 tox 2
C[C@@H]1CCCCO[C@@H](CN(C)S(=O)(=O)c2cccs2)[C@H](C)CN([C@H](C)CO)C(=O)c2cc(NS(=O)(=O)c3ccccc3)ccc2O1	x	x	n	x	x	x	x
CO[C@H]1CN(C)C(=O)c2ccc(NS(C)(=O)=O)cc2OC[C@@H](C)N(C(=O)NC(C)C)C[C@@H]1C	x	n	n	x	x	x	x
COCC#Cc1ccc2c(c1)O[C@@H](CN(C)Cc1ccccc1)[C@@H](C)CN([C@H](C)CO)S2(=O)=O	n	n	n	x	x	x	x
O=C(C[C@@H]1C=C[C@H](NC(=O)C2CC2)[C@@H](CO)O1)NC1CCC1	x	n	n	x	x	x	x
Cc1ccc(S(=O)(=O)N(C)C[C@H]2OCCCC[C@H](C)Oc3ccc(NC(=O)c4ccccc4)cc3C(=O)N([C@H](C)CO)C[C@@H]2C)cc1	x	n	n	x	x	x	x
C[C@@H]1CCCCO[C@@H](CN(C)S(=O)(=O)c2cccs2)[C@H](C)CN([C@@H](C)CO)C(=O)c2cc(NC(=O)NC3CCCCC3)ccc2O1	n	n	n	x	x	x	x
COc1cccc(-c2ccc([C@H]3[C@@H](CO)N4CCCCN(CC5CCOCC5)C[C@H]34)cc2)c1	n	107	n	107	n	n	97
CCS(=O)(=O)N1CCCCN2[C@H](CO)[C@H](c3ccc(-c4ccccc4)cc3)[C@H]2C1	n	n	n	x	x	x	x
OC[C@@H]1[C@@H](c2ccc(/C=C/c3ccccc3)cc2)[C@@H]2CN(Cc3ccncc3)CCCCN12	n	u	n	99	n	n	106
C/C=C/c1ccc2c(c1)O[C@H](CN(C)Cc1cncnc1)[C@H](C)CN([C@H](C)CO)S2(=O)=O	n	x	n	x	x	x	x
C[C@@H]1CN([C@H](C)CO)S(=O)(=O)c2ccc(C#CC3CC3)cc2O[C@H]1CN(C)C	n	n	n	x	x	x	x
Cc1noc(C)c1NC(=O)N(C)C[C@H]1Oc2ccc(NS(=O)(=O)c3ccc(F)cc3)cc2CC(=O)N([C@@H](C)CO)C[C@H]1C	n	n	n	x	x	x	x
C[C@H](CO)N1C[C@H](C)[C@@H](CN(C)C(=O)Nc2ccc3c(c2)OCO3)OCCCC[C@H](C)Oc2ccc(N(C)C)cc2C1=O	n	n	n	x	x	x	x
CN1c2ccc(-c3ccccc3F)cc2[C@@H]2[C@@H](CCN2S(=O)(=O)c2ccc(F)cc2)[C@@H]1CO	n	u	n	96	u	45	46

Screening data deposited in PubChem BioAssay by Broad Institute.
